Compound activity deposited in PubChem by Broad Institute.
PfHsp90 set2: growth inhibition of PfHsp90-expressing yeast, primary screen, antimalarial PfHsp90 inhibitor project, S. cerevisiae, BacTiter-Glo luminescence, single point, set 2. BacTiter-Glo ATP, 48 h; yeast lacking PDR1 and PDR3 efflux regulators. inhibition, % at 9.4 µM. 310,000 compounds, 0.32% hits;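 active = every replicate shows inhibition above about 80%, whatever the replicate mean, limit read from the data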;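 note: 0% = DMSO neutral controls and 100% = 20 µM radicicol positive controls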
SIRT5 inh: SIRT5 desuccinylase inhibitors, primary screen, biochemical, fluorescence imaging, single point, set 5; AID 652115, 2013; 330,000 compounds, 1.1% hits; inhibition, % at 15 µM; Purified SirT5, succinyl-peptide AMC, trypsin-coupled fluorescence; in the data active = inhibition above about 15%
CASP6 VEID inh: human caspase-6 inhibitors, primary screen, biochemical, VEID-R110 fluorescence, single point, set 2. purified caspase-6, Z-VEID-R110 cleavage fluorescence. inhibition, % at 12.5 µM. AID 686996, 2013. 350,000 compounds, 0.53% hits;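 active = mean inhibition across replicates at least about 35%, with every replicate also reaching that limit, limit read from the data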;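 note: 0% = median of neutral control wells and 100% = no fluorescence left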
ARNT TACC3 PPI: disruptors of ARNT/TACC3 protein interaction, primary screen, biochemical, AlphaScreen, single concentration; Transforming acidic coiled-coil-containing protein 3 (Homo sapiens), Q9Y6A5; AlphaScreen His-ARNT PAS-B/GST-TACC3 binding, luminescence; TACC3 fragment carries E629A point mutation; inhibition, % at 9.99 µM; 390,000 compounds, 0.66% hits; AID 623870, 2012;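 active = mean inhibition of replicates at least 50% and at least half of replicates each reaching 50%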;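 note: 0% = complete ARNT plus TACC3 wells and 100% = ARNT alone without TACC3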
NSD2 inh: NSD2 histone methyltransferase inhibitors, primary screen, biochemical, AlphaScreen, single concentration, set 2; Histone-lysine N-methyltransferase NSD2 (Homo sapiens), O96028; NSD2 peptide methylation, 120 min; inhibition, % at 12.5 µM; 310,000 compounds, 0.54% hits; in the data active = inhibition above about 50%
Target sequence (O96028 whole entry, looked up): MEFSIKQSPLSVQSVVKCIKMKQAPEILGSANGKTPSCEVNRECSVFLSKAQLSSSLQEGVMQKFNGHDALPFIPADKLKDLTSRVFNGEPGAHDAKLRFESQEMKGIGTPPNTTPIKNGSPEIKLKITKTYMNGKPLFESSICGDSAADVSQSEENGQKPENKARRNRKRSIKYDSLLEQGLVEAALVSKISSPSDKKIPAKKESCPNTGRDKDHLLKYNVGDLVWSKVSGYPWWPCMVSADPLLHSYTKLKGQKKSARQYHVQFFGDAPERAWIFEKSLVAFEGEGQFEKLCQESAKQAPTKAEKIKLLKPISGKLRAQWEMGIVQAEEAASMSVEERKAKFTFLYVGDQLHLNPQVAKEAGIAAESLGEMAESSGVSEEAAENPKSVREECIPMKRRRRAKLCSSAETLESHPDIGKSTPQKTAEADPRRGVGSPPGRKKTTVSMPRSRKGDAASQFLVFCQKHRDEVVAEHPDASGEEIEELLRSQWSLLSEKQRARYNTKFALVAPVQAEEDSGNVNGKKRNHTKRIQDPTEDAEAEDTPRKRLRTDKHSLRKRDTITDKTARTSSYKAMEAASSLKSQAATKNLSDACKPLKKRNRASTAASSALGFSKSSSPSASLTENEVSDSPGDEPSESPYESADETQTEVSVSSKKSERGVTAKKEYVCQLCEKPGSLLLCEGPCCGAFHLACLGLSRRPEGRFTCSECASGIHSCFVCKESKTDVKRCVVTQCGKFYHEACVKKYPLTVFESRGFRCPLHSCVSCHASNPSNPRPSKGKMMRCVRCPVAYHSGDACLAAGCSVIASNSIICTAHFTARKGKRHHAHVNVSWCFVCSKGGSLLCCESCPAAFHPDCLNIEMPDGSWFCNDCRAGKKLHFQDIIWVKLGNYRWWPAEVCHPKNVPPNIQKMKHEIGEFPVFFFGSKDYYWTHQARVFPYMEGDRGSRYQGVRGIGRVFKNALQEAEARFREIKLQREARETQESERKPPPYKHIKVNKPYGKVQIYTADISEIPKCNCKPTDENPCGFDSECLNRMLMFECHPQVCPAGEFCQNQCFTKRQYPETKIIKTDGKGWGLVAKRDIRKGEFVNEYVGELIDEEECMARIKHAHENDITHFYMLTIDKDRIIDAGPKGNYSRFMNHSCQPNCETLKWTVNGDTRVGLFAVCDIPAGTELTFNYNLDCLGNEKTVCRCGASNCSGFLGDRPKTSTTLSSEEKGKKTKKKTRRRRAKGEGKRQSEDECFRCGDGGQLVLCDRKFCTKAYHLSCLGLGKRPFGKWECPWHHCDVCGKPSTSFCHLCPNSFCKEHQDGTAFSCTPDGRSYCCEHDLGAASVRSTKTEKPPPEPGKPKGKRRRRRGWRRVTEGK
The depositor's hits bear a star; / = no result shown; ! = not active in a repeat. Only some compounds are listed: those with a hit (about 2.1% of all), similar ones and a draw of the others.

SMILES	PfHsp90 set2	SIRT5 inh	CASP6 VEID inh	ARNT TACC3 PPI	NSD2 inh
C=CC1=C(C(=O)O)N2C(=O)C(NC(=O)Cc3ccccc3)C2SC1 (centres undefined)	2	/	96*	-2	2
COCC(=O)N1C[C@H](C)[C@@H](OC)CN(C)C(=O)c2cc(NC(=O)Nc3ccccc3)ccc2OC[C@@H]1C	/	4	/	-5	/
CCCN1CCC(NC(=O)Nc2ccc(Br)cc2)CC1	/	-6	-17	10	2
O=Cc1cccn1-c1cccc([N+](=O)[O-])c1	0	-6	2	-3	-4
Cc1ccc(S(=O)(=O)/N=C2\C=C(Nc3cccc(C(=O)O)c3)C(=O)c3ccccc32)c(C)c1	-13	3	100*	22	117*
Nc1scc2c(C(=O)N/N=C/c3ccc(Cl)cc3)nn(-c3ccccc3)c(=O)c12	/	/	/	7	73*
COc1ccc(NC(=O)Nc2ccc3c(c2)C(=O)N([C@@H](C)CO)C[C@H](C)[C@@H](CN(C)C(=O)Nc2ccc(C(F)(F)F)cc2)OCCCC[C@H](C)O3)cc1	/	-2	-2	13	/
O=C(COC(=O)c1ccccn1)Nc1ncc(C(F)(F)F)cc1Cl	2	/	/	26	-2
CO[C@@H]1CN(C)C(=O)c2ccc(NC(=O)c3ccccc3)cc2OC[C@@H](C)N(C(=O)C2CC2)C[C@H]1C	/	3	5	/	/
C[C@@H]1CCCCO[C@@H](CN(C)CC2CC2)[C@H](C)CN([C@@H](C)CO)C(=O)c2cc(NC(=O)Nc3ccc(F)cc3)ccc2O1	/	0	-2	5	/
COc1ccc(S(=O)(=O)N(C)C[C@H]2OCCCC[C@H](C)Oc3ccc(NS(=O)(=O)c4ccccc4)cc3C(=O)N([C@H](C)CO)C[C@H]2C)cc1	/	14	1	-1	/
Cc1ccc(S(=O)(=O)N[C@@H]2CC[C@H](CCNC(=O)C3CCC3)O[C@@H]2CO)cc1	/	-4	2	-8	/
O=C(Cc1cccs1)N/N=C/C=C/c1ccco1	-18	-2	38*	-4	2
Cc1cc(C)cc(NC(=O)N2CCCN(c3ncccc3[N+](=O)[O-])CC2)c1	6	-4	5	2	5
COc1ccccc1N1CCN(CC(=O)Nc2ccc3c(c2)OCCO3)CC1	24	31*	-1	22	0
Cc1cc(NC(=O)C23CC4CC(C2)CC(n2cnc([N+](=O)[O-])n2)(C4)C3)no1	/	0	47*	1	-1
CC1=NN(C(N)=S)C(=O)C1N=Nc1cccc(C(=O)O)c1 (centres undefined)	15	24*	-2	23	2
c1ccc(-c2nc(-c3ccccn3)no2)cc1	41	/	/	4	/
COc1cc(/C=C(\C(=O)O)c2ccc(S(=O)(=O)N3CCCC3)s2)cc(OC)c1	0	0	41*	-10	4
Cc1ccc(S(=O)(=O)N(C)C[C@@H]2OCCCC[C@@H](C)Oc3ccc(NC(=O)NC4CCCCC4)cc3C(=O)N([C@@H](C)CO)C[C@@H]2C)cc1	/	15*	2	13	/
C[C@H]1CN([C@@H](C)CO)S(=O)(=O)c2ccc(C3=CCCCC3)cc2O[C@H]1CN(C)S(=O)(=O)c1ccc(F)cc1	/	27*	-1	9	/
C[C@@H]1CN([C@H](C)CO)C(=O)c2cc(NS(=O)(=O)c3ccc(Cl)cc3)ccc2O[C@@H]1CN(C)Cc1ccc(-c2ccccc2)cc1	/	30*	-4	-2	/
CCCCC(=O)NC(=S)NNC(=O)CCc1ccccc1	-1	-2	-5	29*	/
O=C(Cc1ccncc1)NCC[C@@H]1CC[C@@H](NC(=O)C2CC2)[C@@H](CO)O1	/	1	1	-1	/
CO[C@H]1CN(C)C(=O)c2cc(NC(=O)C3CC3)ccc2OC[C@@H](C)N(CCC(F)(F)F)C[C@H]1C	/	-1	-1	-3	/
SMILES	PfHsp90 set2	SIRT5 inh	CASP6 VEID inh	ARNT TACC3 PPI	NSD2 inh
CCS(=O)(=O)C1=NN2C(=N)/C(=C\c3ccc(OCCOc4cccc(OC)c4)c(OC)c3)C(=O)N=C2S1	-3	18*	45*	1	20
C=CCNc1nnc(Cl)c2ccccc12	21	26*	-1	9	7
C[C@H](CO)N1C[C@H](C)[C@@H](CN(C)S(=O)(=O)c2ccccc2F)Oc2ncc(C#Cc3cccnc3)cc2C1=O	/	-5	36*!	7	/
C[C@@H]1CCCCO[C@@H](CN(C)C(=O)Nc2ccccc2)[C@H](C)CN([C@@H](C)CO)C(=O)c2cc(NC(=O)c3ccccc3)ccc2O1	/	6	4	-9	/
C[C@@H]1CN([C@H](C)CO)C(=O)c2cccc(NS(=O)(=O)c3ccccc3)c2O[C@@H]1CN(C)C(=O)Nc1cccc2ccccc12	/	3	0	/	/
CCCCCCn1cc(CN2CC(N3CCSCC3)CS2(=O)=O)nn1 (centres undefined)	/	17*	-1	/	/
O=C(CC1CC1)Nc1ccc2c(c1)[C@H]1C[C@@H](CC(=O)NC3CCCC3)O[C@@H](CO)[C@H]1O2	/	-5	-2	-2	/
O=C(/C=C/c1ccc([N+](=O)[O-])cc1)c1ccccc(=O)c1O	123*	0	6	-3	-6
COCC(=O)NC[C@H]1N[C@H](CO)[C@@H]1c1ccc(C#CC2CCCCC2)cc1	/	-2	-2	/	/
CCN1[C@@H]2c3ccc(C4=CCCCC4)c(=O)n3C[C@H]1[C@H](CO)[C@H]2C(=O)N1CCOCC1	/	-5	-4	16	/
CCOC(=O)N1Cc2cc3ccccc3nc2C1	/	/	5	/	-1
Cc1ccn2c(Nc3ccc4c(c3)OCO4)c(-c3ccccn3)nc2c1	18	1	-2	66*	27
C=CCn1c(C)cc(C(=O)CSc2nc3ccccc3c(=O)[nH]2)c1C	100*	/	/	-21	-11
COCCn1c(-c2ccc(OC)cc2)cnc1N	15	/	/	45*	1
COc1cccc(S(=O)(=O)N(C)C[C@@H]2Oc3cc(C4=CCCC4)ccc3S(=O)(=O)N([C@H](C)CO)C[C@@H]2C)c1	/	-6	1	-1	/
COCC(=O)N1[C@H](C#N)[C@H](c2ccccc2-c2cccc(F)c2)[C@H]1CO	/	24*	5	/	/
Cc1ccccc1C(=O)N/N=C/c1ccccn1	-25	-4	1	12	-16
NC(=O)NC(=O)CC1S/C(=N/N=C/c2ccccc2)NC1=O (centres undefined)	/	-4	5	20	-2
CCOC(=O)N1CCN(C(=O)Cn2nc(C)n3nc(-c4ccc(CC)cc4)cc3c2=O)CC1	4	-4	2	/	-2
COc1ccccc1OCCSc1nc2ccccc2n1CC(O)CO (centres undefined)	21	18*	1	-1	-2
